# Where “and” joins values, the source holds several entries; their conditions need not be identical. Identical values can stand only once. Records with an inconclusive call do not appear. A call without a number means that no potency is given here. Some compounds were tested as several samples or in several runs, with calls that do not always agree. Calls of active or inactive are those of the source. Calls come from the whole dose curve.
# How the values were obtained:
# [1] = Cytotoxicity counterscreen for inhibitors of SARS-CoV-2 cell entry (AID 1645845); note: nearly all actives have a fitted effect of over 50% in size
# Summary of the method: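 Counterscreen run in the same HEK293-ACE2 line as the pseudotyped-particle entry assay, without particles. Viability after 48 h at 37 C was read as ATP luminescence, scaled between cell-containing and cell-free wells.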
# [2] = Primary qHTS to identify inhibitors of SARS-CoV-2 cell entry (AID 1645846); settings: activity change, negative = inhibition: at 57.1 µM (top of the series) unless noted; note: nearly all actives have a fitted effect of over 45% in size; note: potency is the fitted concentration of half-maximal effect
# Summary of the method: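 Luminescence readout (Bright-Glo luciferase) 48 h after pseudoparticle addition. HEK293-ACE2 cells, 1500/well; compound pre-incubation 1 h; Normalized to spike PP and bald PP.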
compound,measurement,setting,value
CCCCN(CCCC)CCCOC(=O)c1ccc(N)cc1,Potency,[1],inactive
same,"activity change, negative = inhibition",[2],-17.6%
Nc1nc(Cl)nc2c1ncn2[C@@H]1O[C@H](CO)[C@@H](O)[C@@H]1F,Potency,[1],inactive
same,Potency,[2],22.4 µM (active)
CC[N+](C)(CC)CCOC(=O)C1c2ccccc2Oc2ccccc21,Potency,[1],inactive
same,Potency,[2],inactive
Cc1cccc(C)c1NC(=O)CC12CCCN1CCC2,Potency,[1],inactive
same,"activity change, negative = inhibition",[2],-23.5%
Nc1nc(=O)n([C@@H]2CS[C@H](CO)O2)cc1F,Potency,[1],inactive
same,"activity change, negative = inhibition",[2],-20.7%
Nc1ncn([C@H]2C[C@H](O)[C@@H](CO)O2)c(=O)n1,Potency,[1],inactive
same,"activity change, negative = inhibition",[2],-12.8%
CO[C@@]1(NC(=O)Cc2cccs2)C(=O)N2C(C(=O)O)=C(COC(N)=O)CS[C@@H]21,Potency,[1],inactive
same,Potency,[2],inactive
O=S(=O)(O)c1ccc(O)cc1,Potency,[1],inactive
same,"activity change, negative = inhibition",[2],2.14%
CCCCOC(=O)c1ccc(O)cc1,Potency,[1],inactive
same,Potency,[2],inactive
CC(=O)Nc1ccccc1,Potency,[1],inactive
same,"activity change, negative = inhibition",[2],4.61%
CC(C)(Sc1cc(C(C)(C)C)c(O)c(C(C)(C)C)c1)Sc1cc(C(C)(C)C)c(O)c(C(C)(C)C)c1,Potency,[1],inactive
same,Potency,[2],inactive
CC(C)=CCC/C(C)=C/CO,Potency,[1],inactive
same,"activity change, negative = inhibition",[2],2.42%
CCOC(=O)c1ccc(OCCN2C[C@H](O)[C@@H](O)[C@H](O)[C@H]2CO)cc1,Potency,[1],inactive
same,"activity change, negative = inhibition",[2],0.637%
CN1CCN(C(c2ccccc2)c2ccc(Cl)cc2)CC1 (configuration not stated),Potency,[1],inactive
same,Potency,[2],10 µM (active)
CCCc1ccc(OCC(=O)N2CCN(C(=O)COc3ccc(CCC)cc3OC)CC2)c(OC)c1,Potency,[1],inactive
same,"activity change, negative = inhibition",[2],-6.24%
C[C@](N)(Cc1ccc(O)cc1)C(=O)O,outcome,[1],inactive [at 5.25 µM]
same,outcome,[2],inactive [at 5.25 µM]
CC(O)(P(=O)(O)O)P(=O)(O)O,Potency,[1],inactive
same,Potency,[2],inactive
COc1cccc(OC)c1C(=O)N[C@@H]1C(=O)N2[C@@H]1SC(C)(C)[C@@H]2C(=O)O,Potency,[1],inactive
same,"activity change, negative = inhibition",[2],-19.9%
CC(=O)c1ccc(S(=O)(=O)NC(=O)NC2CCCCC2)cc1,Potency,[1],inactive
same,"activity change, negative = inhibition",[2],4.85%
CN(C)C(=O)Oc1ccc[n+](C)c1,Potency,[1],inactive
same,Potency,[2],inactive
O=C(O)COc1nn(Cc2ccccc2)c2ccccc12,Potency,[1],inactive
same,Potency,[2],inactive
CCCc1nc(C(C)(C)O)c(C(=O)OCc2oc(=O)oc2C)n1Cc1ccc(-c2ccccc2-c2nn[nH]n2)cc1,Potency,[1],inactive
same,"activity change, negative = inhibition",[2],-0.861%
CN=C(NC#N)NCCSCc1nc[nH]c1C,Potency,[1],inactive
same,"activity change, negative = inhibition",[2],4.18%
Cc1ccccc1OCC(O)CO (configuration not stated),Potency,[1],inactive
same,Potency,[2],inactive
Oc1ccc(OCc2ccccc2)cc1,Potency,[1],inactive
same,Potency,[2],inactive and 3.16 µM (active)
CCOc1ccc(NC(=O)CC(C)O)cc1 (configuration not stated),Potency,[1],inactive
same,"activity change, negative = inhibition",[2],-25.9%
CN[C@@H]1[C@@H](O)[C@@H](O[C@@H]2[C@H](O)[C@H](O[C@H]3OC(CN)=CC[C@H]3N)[C@@H](N)C[C@H]2N)OCC1(C)O (some centres not stated),Potency,[1],inactive
same,Potency,[2],inactive
C[C@H]1C[C@@H]2[C@H]([C@@H](O)C[C@@]3(C)[C@H]2CC[C@]3(O)C(=O)CO)[C@@]2(C)C=CC(=O)C=C12,Potency,[1],inactive
same,Potency,[2],inactive
CC1(C)O[C@@H]2C[C@H]3[C@@H]4CCC5=CC(=O)C=C[C@]5(C)[C@@]4(F)[C@@H](O)C[C@]3(C)[C@]2(C(=O)CO)O1,Potency,[1],inactive
same,Potency,[2],inactive
O=P(O)(O)C(O)(Cn1ccnc1)P(=O)(O)O,Potency,[1],inactive
same,outcome,[2],inactive [at 5.25 µM]
O=C(CCBr)N1CCN(C(=O)CCBr)CC1,Potency,[1],inactive
same,Potency,[2],inactive
O=C(CO)[C@@H](O)[C@H](O)[C@@H](O)CO,Potency,[1],inactive
same,"activity change, negative = inhibition",[2],-14.3%
CC[C@H](C)[C@H](N)C(=O)O,Potency,[1],inactive
same,Potency,[2],inactive
O=c1cc[nH]c(=O)[nH]1,Potency,[1],inactive
same,"activity change, negative = inhibition",[2],-14.8%
CS(=O)(=O)c1ccc([C@@H](O)[C@@H](CF)NC(=O)C(Cl)Cl)cc1,Potency,[1],inactive
same,"activity change, negative = inhibition",[2],-26.1%
CCCCCCCCCCCCCCCC(=O)OCCC1CCN(CCCN2c3ccccc3Sc3ccc(S(=O)(=O)N(C)C)cc32)CC1,Potency,[1],inactive
same,"activity change, negative = inhibition",[2],-4.81%

# Source: PubChem BioAssay (NCATS)
